MEKK3 PB1 HTS = raises or lowers MEK5 binding to the human MEKK3 PB1 domain; Q99759; bead-based flow cytometry, Alexa488-MEK5 binding to MEKK3; actives lie on both sides; 0 = blocked by unlabeled MEK5, 100 = vehicle; binding response (% of control), % at 10 µM; hit rate 1.4% among 290,000;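 active = binding response more than 3 SD above or below the average of its plate-row segment, actives on both sides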;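 note: Alexa488 bead fluorescence after subtracting the streptavidin-only scavenger bead signal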
Target sequence (Q99759 whole entry, looked up, the tested form may be a part): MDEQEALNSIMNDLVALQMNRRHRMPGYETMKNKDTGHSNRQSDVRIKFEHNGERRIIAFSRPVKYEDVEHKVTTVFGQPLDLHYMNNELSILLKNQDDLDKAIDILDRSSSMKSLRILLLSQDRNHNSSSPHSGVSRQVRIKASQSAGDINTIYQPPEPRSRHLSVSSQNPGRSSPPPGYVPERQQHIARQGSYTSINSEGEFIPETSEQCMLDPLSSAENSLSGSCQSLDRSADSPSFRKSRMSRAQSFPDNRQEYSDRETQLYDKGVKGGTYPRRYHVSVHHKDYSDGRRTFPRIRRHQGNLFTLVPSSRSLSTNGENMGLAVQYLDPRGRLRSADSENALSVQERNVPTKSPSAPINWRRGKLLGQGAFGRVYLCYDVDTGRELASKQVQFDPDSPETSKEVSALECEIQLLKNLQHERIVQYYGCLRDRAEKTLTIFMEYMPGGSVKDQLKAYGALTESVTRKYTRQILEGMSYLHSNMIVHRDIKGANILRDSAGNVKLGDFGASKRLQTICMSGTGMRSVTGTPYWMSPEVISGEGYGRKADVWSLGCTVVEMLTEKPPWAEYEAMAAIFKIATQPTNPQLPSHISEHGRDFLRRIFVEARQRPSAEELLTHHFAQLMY
UBC13 inh = blocks human UBC13 polyubiquitin chain formation; AID 485273; inhibition, % at 20 µM; hit rate 0.47% among 330,000; TR-FRET; P61088; in the data active = inhibition above about 45%, passing the limit was not always enough
MEKK2 WT-MEK5 = raises or lowers MEK5 binding to wildtype human MEKK2 PB1 domain. Q9Y2U5. AID 1531. hit rate 1.1% among 290,000. bead flow cytometry, Alexa488-MEK5 binding to MEKK2 WT; actives lie on both sides. binding response (% of control), % at 10 µM; in the data active = binding response below about 67% or above about 130%
Rce1 inhib = yeast Ras-converting enzyme inhibition; Q03530; yeast membranes, quenched prenylated peptide cleavage fluorescence; calls only; hit rate 0.27% among 290,000;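 active = fall in fluorescence gain of 50% or more versus controls, with final raw signal at or below 3038400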;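 note: plate controls were neutral control wells for no effect and wells lacking membranes for full effect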
MEKK2mut PB1 HTS = signal of MEK5 binding to mutant human MEKK2 PB1 domain. bead flow cytometry, Alexa488-MEK5 binding to MEKK2 mutant. percent response, % at 10 µM. hit rate 0.35% among 290,000. AID 1530; in the data active = percent response above about 24%, passing the limit was not always enough
MEKK2wt confirm = raises or lowers MEK5 binding to wildtype human MEKK2, retest; shares compounds with MEKK3 PB1 HTS; bead flow cytometry, Alexa488-MEK5 binding to MEKK2 WT; actives lie on both sides; binding response (% of control), % at 10 µM; hit rate 2.4% among 5,900; AID 1892; in the data active = binding response below about 16% or above about 210%; inactive = in between
MEKK2mut-MEK5 = signal of MEK5 binding to mutant human MEKK2, retest; shares compounds with MEKK3 PB1 HTS; bead flow cytometry, Alexa488-MEK5 binding to MEKK2 mutant; percent response, % at 10 µM; hit rate 2% among 5,900; in the data active = percent response mostly above about 71%, no sharp cut-off; inactive = mostly below about 38%;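 note: higher means compound restores mutant binding toward wildtype level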
MEKK3-MEK5 inh = MEKK3-MEK5 PB1 inhibition, single concentration confirmation; shares compounds with MEKK3 PB1 HTS; bead flow cytometry, Alexa488-MEK5 binding to MEKK3; active compounds read low; binding response (% of control), % at 10 µM; hit rate 1.8% among 5,900;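 active = binding response below 72% of control, or above a set upper limit, though filed actives all read lower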;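 note: 100% = DMSO only wells and 0% = binding blocked by excess unlabeled MEK5; lower values mean stronger disruption of MEK5 binding to MEKK3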
The depositor's hits bear a star; i = inactive; . = no result shown; [ ] = remark or other dose. Most compounds without a hit are left out; they make up all but 2.5% or so of the library.

SMILES | MEKK3 PB1 HTS | UBC13 inh | MEKK2 WT-MEK5 | Rce1 inhib | MEKK2mut PB1 HTS | MEKK2wt confirm | MEKK2mut-MEK5 | MEKK3-MEK5 inh
COc1cc2c(cc1OC)CN(c1nc(-c3cccnc3)nc3ccccc13)CC2 | 103.0 | 17.4 | 107.0 | i | -1.0 | . | . | .
S=c1[nH]nc(-c2ccc(Cl)cc2)n1-c1cccnc1 | 100.0 | -3.9 | 94.0 | i | -3.0 | . | . | .
CCOC(=O)c1ccc(NC(=S)NN2CCN(C)CC2)cc1 | 41.0*[inhibitor] | -3.6 | 58.0 | i | -6.0 | 98.0 | -3.0 | 99.0
CCN(CC)CCNC(=O)c1cc2c(-c3ccc(Cl)cc3)nn(C)c2s1 | 109.0 | 34.8 | 191.0* | i | 21.0 | 155.0 | 26.0 | 103.0
Nn1c(SCC(=O)Nc2ccccc2Br)nnc1-c1ccco1 | 102.0 | 1.4 | 104.0 | i | 3.0 | . | . | .
CC(=O)N=c1c(C#N)cc2c(=O)n3cccc(C)c3nc2n1CCCOC(C)C | 67.0 | -17.0 | 46.0*[inhibitor] | i | -27.0 | 101.0 | -7.0 | 98.0
COC(=O)c1cc(OC)c(OC)cc1NC(=S)N1CCN(c2ccccc2)CC1 | 1.0*[inhibitor] | 12.1 | 2.0*[inhibitor] | i | -21.0 | 102.0 | -2.0 | 103.0
O=C(CSc1ncn[nH]1)c1ccc2c(c1)OCCO2 | 77.0*[inhibitor] | -7.2 | 87.0 | i | -7.0 | 106.0 | 4.0 | 105.0
COCCNC(=S)N(CCc1c(C)[nH]c2ccc(Cl)cc12)Cc1cccnc1 | 107.0 | 9.8 | 124.0 | i | 24.0* | 115.0 | 1.0 | 100.0
O=C(COc1cccnc1[N+](=O)[O-])NCCc1ccccc1 | 111.0 | 2.1 | 107.0 | i | -2.0 | . | . | .
C=CCn1c(SCC(=O)c2c(N)n(C)c(=O)n(C)c2=O)nnc1-c1ccccc1F | 107.0 | 14.8 | 85.0 | i | 108.0* | 101.0 | 2.0 | 103.0
CCOC(=O)Cn1nc(C)c(NC(=O)COc2cccc(Cl)c2)c1C | 132.0* | 17.3 | 119.0 | i | 0.0 | 106.0 | 7.0 | 104.0
COc1ccccc1N1CCN(C2CCCN(C(=O)c3ccccn3)C2)CC1 (configuration not stated) | 101.0 | 0.5 | 102.0 | i | -1.0 | . | . | .
COc1cccc2sc(N(CCCN(C)C)C(=O)c3ccc(S(=O)(=O)N4CCCc5ccccc54)cc3)nc12 | 110.0 | 28.3 | 187.0* | i | 38.0* | 172.0 | 39.0 | 107.0
C=CCSc1nnc(CNC(=O)c2ccccc2C)n1C(C)C | 140.0* | 5.2 | 121.0 | i | 4.0 | 101.0 | -3.0 | 96.0
COc1ccc(-n2ccnc2SCC(=O)NC2CCCC2)c(OC)c1 | 97.0 | 0.4 | 96.0 | i | -1.0 | . | . | .
Cc1ccc(-n2cc(CN3CCNC(=O)CC3)c(-c3cccc(C)c3)n2)cc1 | 98.0 | 8.2 | 90.0 | i | -5.0 | . | . | .
Cn1c(=O)[nH]c(=O)c2c1nc(N1CCCCC1)n2CC(O)COc1ccc([N+](=O)[O-])cc1 (configuration not stated) | 108.0 | -19.1 | 105.0 | i | 5.0 | . | . | .
COc1cc(C(=O)NCCCN2CCCC2=O)cc(Br)c1OCc1ccccc1 | . | 5.8 | . | . | . | . | . | .
CC(C)c1ccc(NC(=O)CSc2ncccc2C(=O)Oc2cccc([N+](=O)[O-])c2)cc1 | 148.0* | -7.9 | 106.0 | i | 0.0 | 99.0 | -2.0 | 97.0
CN(Cc1ccccc1)C(=O)CCCn1c(=O)c2cccn2c2cccnc21 | 102.0 | 1.8 | 99.0 | i | 1.0 | . | . | .
CCN(CC)CCC(c1ccc(N(C)C)cc1)c1c(O)cc(OC)cc1OC (configuration not stated) | 118.0 | 14.2 | 138.0* | i | 4.0 | 92.0 | -8.0 | 98.0
Cc1ccc(C)c(OCCCN2CCc3ccccc3C2)c1 | 98.0 | 7.3 | 117.0 | i | 7.0 | . | . | .
Cc1nnc(NC(=O)c2cc(-c3ccncc3)nc3c(C)cccc23)s1 | 103.0 | -12.8 | 105.0 | i | 4.0 | . | . | .
O=Cc1ccc(OC2OCCOC2Oc2ccc(C=O)cc2)cc1 (configuration not stated) | 107.0 | -13.8 | 106.0 | i | -1.0 | . | . | .
CC(C)Cn1cnc2c(c(-c3ccccc3)c(-c3ccccc3)n2Cc2ccco2)c1=N | 115.0 | 39.2 | 134.0* | i | 16.0 | 126.0 | 27.0 | 100.0
CCOc1ccccc1NC(=O)c1cc(SC)ccc1Cl | 109.0 | -2.8 | 102.0 | . | -1.0 | . | . | .

Screening results deposited in PubChem by several laboratories.
